# Data: PubChem BioAssay AID588342 (National Center for Advancing Translational Sciences (NCATS), 2011)
# Out of some 360,000 compounds screened, about 25,000 (6.9%) were called active. Inconclusive results (about 9%) are left out. This is one part of a sample in which actives are shown more often than they occur. A number with no mark means an inactive call. The call rests on the fitted dose curve; in most records, active means well fitted inhibition curve with a large enough effect; inconclusive means small, poorly fitted or top-dose-only effect; inactive means flat fitted curve, though single readings scatter.
# Target: Luciferin 4-monooxygenase (Photinus pyralis) (UniProt P08659)
# Sequence (P08659 whole entry, looked up): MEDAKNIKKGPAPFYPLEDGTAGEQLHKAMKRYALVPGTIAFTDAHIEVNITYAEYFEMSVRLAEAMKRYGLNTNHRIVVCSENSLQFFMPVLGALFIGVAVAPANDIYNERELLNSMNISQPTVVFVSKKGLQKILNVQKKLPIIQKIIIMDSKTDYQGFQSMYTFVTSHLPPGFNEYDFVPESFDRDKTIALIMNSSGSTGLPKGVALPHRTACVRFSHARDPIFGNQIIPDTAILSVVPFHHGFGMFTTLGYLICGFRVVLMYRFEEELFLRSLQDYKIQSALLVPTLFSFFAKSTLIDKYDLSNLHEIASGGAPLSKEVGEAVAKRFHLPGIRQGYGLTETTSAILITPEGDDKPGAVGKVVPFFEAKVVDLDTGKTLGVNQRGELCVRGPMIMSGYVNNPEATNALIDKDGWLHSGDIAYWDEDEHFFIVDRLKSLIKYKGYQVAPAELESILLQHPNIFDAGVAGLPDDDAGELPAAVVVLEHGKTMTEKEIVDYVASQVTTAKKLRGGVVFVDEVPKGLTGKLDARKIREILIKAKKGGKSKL
# Test: qHTS profiling assay for firefly luciferase inhibitor/activator using purifed enzyme and Km concentrations of substrates (counterscreen for miR-21 project); further: nearly all actives have a fitted effect of over 55% in size;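 on activity change, negative = inhibition: plate controls were vehicle for no effect and reference inhibitor for full effect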
# Details: purified FLuc, luminescence inhibition; series mostly up to 57.5 µM; activity change, negative = inhibition: at the top concentration
# In short: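 Purified P. pyralis luciferase (10nM final) with 10uM D-luciferin and 10uM ATP (Km levels) in 50mM Tris acetate pH 7.5, 10mM Mg acetate, 0.01% Tween-20, 0.05% BSA; qHTS 6-point titration, ~60 µM downward; luminescence read.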
# Potency means the concentration at half of the fitted maximal effect.
Structure (SMILES),"activity change, negative = inhibition",Potency
CCn1c(CN2CCC(C)CC2)nc2cc(NC(=O)c3ccccc3[N+](=O)[O-])ccc21,5.45%,–
CSc1ccccc1C(=O)NCc1ccccc1,3.41%,–
CC(C)C(C)NC(=O)COc1nc2ccccc2nc1N(C)C1CCCCC1 (centres undefined),0.505%,–
C=CCSc1ccc(S(=O)(=O)N2CCN(C)CC2)cn1,0.976%,–
O=C(N/N=C/c1cccc(OC(=O)c2ccc([N+](=O)[O-])cc2)c1)c1cccnc1,1.89%,–
COc1ccccc1N1CCN(C(=O)c2c(-c3c(Cl)cccc3Cl)noc2C)CC1,4%,–
CNS(=O)(=O)c1ccc(N2CCCC2=O)c([N+](=O)[O-])c1,-1.57%,–
CCc1ccccc1NC(=O)c1sc2nc3c(cc2c1N)CN(Cc1ccccc1)CC3,-6%,–
O=C(Nc1ccccn1)C1CCN(S(=O)(=O)c2ccc3c(c2)OCCO3)CC1,–,19 µM (active)
Cc1ccc(C)c(N2CCN(C(=O)CN3C(=O)COc4ccc(S(=O)(=O)N5CCCCCC5)cc43)CC2)c1,-11.7%,–
CCOc1ccc(CCNC(=O)c2ccc3c(c2)sc2nc(-c4ccc(F)cc4)cn23)cc1OCC,-8.52%,–
CN1CCN(Cc2c(C(=O)N3CCc4ccccc4C3)nc3ccc(Cl)cn23)CC1,0.908%,–
CCC(=O)N1CCc2cc(S(=O)(=O)NC(Cc3ccccc3)C(=O)NCc3ccc(C)cc3)ccc21 (centres undefined),-1.03%,–
CC(=O)N1c2ccccc2CC1C(=O)N1CCN(c2ccc(F)cc2)CC1 (centres undefined),-0.433%,–
CCCCn1c(N)c(N(CCC(C)C)C(=O)COC(=O)c2cccnc2OCC)c(=O)[nH]c1=O,-0.738%,–
COc1cc(/C=N/NC(=S)Nc2cccnc2)cc(OC)c1O,–,10.7 µM (active)
CCCCCN1CC(O)=C(c2ccccc2)C1=N,5.48%,–
Cc1ccc(N/C=C/C(=O)c2ccccc2)cc1C,–,0.151 µM (active)
COc1ccccc1NC(=O)c1cc(Cl)nc2ccccc12,-8.53%,–
Cc1cc(C)cc(NC(=O)CSc2oc(-c3ccccc3)nc2S(=O)(=O)c2ccc(Cl)cc2)c1,-3.79%,–
CC(=O)N(C)c1ccc(NC(=O)Nc2cccc3ccccc23)cc1,–,8.49 µM (active)
O=C(OCc1nnc(-c2ccccc2)o1)c1cc(=O)[nH]c2ccccc12,4.33%,–
O=c1cc(CSc2ncn[nH]2)[nH]c2ccc(F)cc12,7.8%,–
O=C(c1ccc(S(=O)(=O)c2ccccc2)cc1)N1CCCCCC1,4.38%,–
CN1C(C(=O)NCc2ccco2)CC2Cn3c(nc4ccccc43)C21 (centres undefined),-5.4%,–

Structure (SMILES),"activity change, negative = inhibition",Potency
CC(=O)N/C(=C/c1ccc(Cl)cc1)C(=O)NCCc1c[nH]c2ccccc12,-0.391%,–
COc1ccc2c(c1)CCC/C2=N\OC(=O)c1ccccc1F,–,12 µM (active)
COc1ccc(CCNC(=O)c2ccc3c(c2)nc(C)n3-c2ccc(Br)cc2)cc1OC,-2.6%,–
CSCCNC(=O)c1ccc2nc(Cc3ccccc3F)oc2c1,–,19 µM (active)
CCOc1ccc(CNC(=O)c2ccc(CS(=O)c3ccccc3)o2)cc1 (centres undefined),-8.55%,–
COc1ccccc1/C=C1\SC(=O)N(CCC(=O)N(C)C2CCS(=O)(=O)C2)C1=O (centres undefined),–,16.9 µM (active)
Cc1noc(/C=C/N(C)C)c1S(=O)(=O)N1CCCC(C(=O)Nc2cccc(F)c2)C1 (centres undefined),-2.85%,–
N#C/C(=C1/CCCN1)c1ccccn1,0.552%,–
CCCCNC(=O)Cn1nc(C)c(S(=O)(=O)N2CCOCC2)c1C,6.35%,–
COc1ccc(C(=O)CCc2ccccc2O)c(OC)c1,–,12 µM (active)
CC(C)c1ccc(NC(=O)Cn2nnc(C(=O)NCCc3ccccc3)c2N)cc1,-5.02%,–
Cc1cccc(N2CCN(C(=O)c3cnc(N4CCCC4)nc3C)CC2)c1C,2.04%,–
CCOC(=O)c1cc2c(=O)n3ccccc3nc2n(CCCOC)c1=NC(=O)C(C)(C)Oc1ccc(Cl)cc1,2.07%,–
CCOC(=O)C1CCCN(C(=O)/C=C/c2ccc(OC)cc2)C1 (centres undefined),-18.1%,–
CSCCC(C(=O)NC1=NCCS1)N1C(=O)c2ccccc2C1=O (centres undefined),2.14%,–
N=C1C(=O)OCC1c1ccccc1NC(=O)CN1CCCCC1 (centres undefined),-0.64%,–
O=C(COC(=O)c1ccc2ncsc2c1)Nc1ccc(Cl)cc1,-0.692%,–
S=c1[nH]nc(-c2cccs2)n1/N=C/c1cn(-c2ccccc2)nc1-c1ccc(Cl)cc1,2.83%,–
CCOc1ccc(CNC(=O)c2cc(=O)[nH]c3ccc(S(=O)(=O)N4CCCCC4)cc23)cc1,1.65%,–
CCOC(=O)C1(Cc2ccccc2C)CCCN(C(=O)CCc2c(C)noc2C)C1 (centres undefined),-2.5%,–
CC(C)(C)c1cc(C(=O)N/N=C/c2ccc([N+](=O)[O-])s2)n[nH]1,-3.18%,–
Cc1cnc(C(=O)OCC(=O)N2CCc3ccccc32)cn1,-1.84%,–
CC(C)Oc1ccc(S(=O)(=O)N2CCOCC2)cc1NC(=O)C1CCCC1,0.0682%,–
CCc1ccccc1NC(=O)N1CCN(C(=O)c2nsc3ccccc23)CC1,-4.65%,–
COc1ccc(CC(=O)N/N=C/c2cc([N+](=O)[O-])cc(Br)c2O)cc1,4.36%,–

Structure (SMILES),"activity change, negative = inhibition",Potency
Cn1c(SCC(=O)N/N=C/c2ccc(O)c(O)c2)nc2ccccc21,-14.5%,–
CCSc1nnc(-c2cc3c(s2)-c2ccccc2CC3)o1,–,10.7 µM (active)
COc1cccc(C2=CC(=O)C[C@H](c3ccc(OC)c(OC)c3)C2)c1,-2.01%,–
Cc1ccc(C)c(Nc2nnc(-c3ccc(C)c(S(=O)(=O)N4CCCCC4)c3)c3ccccc23)c1,-1.33%,–
COC(=O)[C@]1(S(=O)(=O)c2ccccc2)C[C@@H]2ON=C(c3ccc(OC)cc3)[C@@H]2C1,-11.7%,–
Nc1ccn(CC(=O)N2CCN(c3ccccn3)CC2)c(=O)n1,-1.29%,–
O=C(CCSc1ccccc1)N1CCN(c2ccccc2F)CC1,–,10.7 µM (active)
Cc1cc(Nc2cccc(C(F)(F)F)c2)nc2ccc(NC(=O)c3ccc(=O)[nH]c3)cc12,1.3%,–
Cn1c(=O)n(C)c2cc(/C=N/NC(=O)c3cccc(Br)c3)ccc21,-1.27%,–
CCC1C=C(c2ccccc2)C=CN=C1N(CC)CC (centres undefined),0.24%,–
CCCCCOC(=O)NCCOC(=O)Nc1ccc(C(=O)OCC)cc1,-4.13%,–
O=C(c1ccc2ccccc2n1)N1CCN(c2ccccc2Cl)CC1,–,16.9 µM (active)
c1ccc(CN2CCC(N=C3NN=C(c4ccc5c(c4)OCCO5)CS3)CC2)cc1,-19.4%,–
O=C(CCNC(=O)c1ccc(Br)cc1)NCCCc1ccccc1,-3.03%,–
CC(C)Sc1ncnc2c1cnn2-c1ccccc1,–,1.51 µM (active)
COc1ccccc1-c1nnc(NC(=O)c2ccc3ncsc3c2)o1,–,13.5 µM (active)
CC(=O)c1cccc(NC(=O)c2cc(C)nn2-c2ccccc2)c1,-9.7%,–
COc1ccc(CC(=O)Nc2ccc(C(=O)NC(C)(C)C)cc2)cc1,-8.31%,–
CCOC(=O)[C@H]1[C@H]2COc3ccc(C)cc3[C@@H]2N2C(=O)CN(Cc3ccc(F)cc3)C(=O)[C@@]12C,0.429%,–
CC1CN/C(=C\C(=O)c2ccc(Br)cc2)C(=O)N1 (centres undefined),–,1.9 µM (active)
Cc1cccc(-n2ncc(C(=O)N3CCc4ccccc4C3)c2C2CCN(C(=O)OC(C)(C)C)CC2)c1,-6.87%,–
O=C(c1cc(-c2ccc(Cl)cc2)on1)N1CCN(c2ccccc2)CC1,–,10.7 µM (active)
O=c1c(=O)n(Cc2c(F)cccc2Cl)ccn1Cc1ccccc1,0.984%,–
COc1ccc(COCC(O)CN2CCC(C(N)=O)CC2)cc1 (centres undefined),-1.2%,–
COc1ccc(/C=N/NC(=O)Nc2ccc3nsnc3c2)c(OC)c1,-4.18%,–

Structure (SMILES),"activity change, negative = inhibition",Potency
CCCc1cc(=O)oc2cc(OCC(=O)Nc3ccc(CN4CCOCC4)cc3)c(Cl)cc12,0.442%,–
Cc1cccc(N2C(=O)CC(SC(N)=Nc3ccccc3)C2=O)c1 (centres undefined),1.99%,–
COc1cc(NC(=O)CN(C)S(=O)(=O)c2ccc3nc(C)sc3c2)cc(OC)c1,-2.14%,–
COc1ccc2oc(-c3ccc(C)c(NC(=O)c4sc5ccccc5c4Cl)c3)nc2c1,-8.93%,–
O=C(COC(=O)C1CCCCC1)Nc1ccc([N+](=O)[O-])cc1,–,16.9 µM (active)
CC(NC(=O)c1ccco1)C(=O)Nc1nc(-c2ccccn2)cs1 (centres undefined),1.86%,–
CCC(=O)Nc1nc(OC)cc(OC)n1,3.41%,–
CCOC(=O)c1sc(/N=C/Nc2nc(C)c(C(=O)OCC)s2)nc1C,4.82%,–
O=C(Cn1c(=O)n(-c2ccc(F)cc2)c(=O)c2sccc21)Nc1cccc(C(F)(F)F)c1,-6.93%,–
COC(=O)Cn1cnc2scc(-c3ccc(C)c(C)c3)c2c1=O,6.57%,–
O=C(Nc1nnc(C2CC2)s1)c1ccccn1,–,10.7 µM (active)
CC1(C)O[C@@H]2[C@H](O1)[C@@H](COS(=O)(=O)O)O[C@H]2n1ccc(=O)[nH]c1=O,3.4%,–
CC(C)C(=O)Nc1c(O)c2ccccc2[nH]c1=O,-1.52%,–
Cn1c(=O)[nH]c(=O)c2c1nc(NCCc1ccccc1)n2Cc1ccc(F)cc1,-1.81%,–
COc1cccc(CC(=O)Nc2ccc(-c3csc(C)n3)cc2)c1,–,16.9 µM (active)
COc1cc(Cl)c(C)cc1NC(=O)CCc1nc2cccnc2n1Cc1cccs1,-15.4%,–
OC1CCCN(c2ncnc3c2nnn3Cc2c(F)cccc2Cl)C1 (centres undefined),-13.1%,–
COc1ccc(-n2nc(C(=O)NCC(=O)N3CCN(c4ccccc4OC)CC3)c3ccccc3c2=O)c(OC)c1,–,1.69 µM (active)
COCCn1cnc2c1c(=O)n(CC(=O)NN)c(=O)n2Cc1ccccc1,-0.963%,–
CCC(=O)NC(=S)Nc1ccc(NC(=O)c2ccco2)c(Cl)c1,-5.91%,–
COc1ccccc1C(=O)NNC(=O)c1ccc(NC(=O)c2ccccc2)cc1,-14%,–
Cc1cc(C)n2nc(C(=O)OCC(=O)N(C)CC(=O)Nc3ccc(F)cc3)nc2n1,4.22%,–
CCCSc1nc2sc3c(c2c(=O)n1-c1cccc(Br)c1)CC(C)(C)OC3,0.901%,–
CCN(CC(=O)Nc1ccc(OC)cc1)C(=O)CSCc1ccc(C)cc1,-1.05%,–
